Bioassay records deposited in PubChem BioAssay by National Center for Advancing Translational Sciences (NCATS).
TRHR enhancer: TRH receptor (human) allosteric enhancement; AID 493056; actives 0.66% (n = 360,000); enhancement, % at 2 µM; P34981; TRHR cells, fluo-8 calcium fluorescence, EC20 TRH enhancement; in the data active = enhancement above about 30%
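Enhancer read-out: after compound pinning and an initial kinetic agonist-mode read, an EC20 of TRH (10 nM final) was injected and fluo-8 calcium signal (Ex 480/Em 530) followed at 1 s/cycle for 100 cycles in TRHR-expressing cells.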
D1 PAM: potentiators of human D1 dopamine receptor. P21728. HEK293 TREx D1 cells, calcium flux, dopamine EC20 potentiation. potentiation, % at 10 µM. actives 0.036% (n = 360,000). AID 504651; in the data active = potentiation above about 30%
Target sequence (P21728 whole entry, looked up): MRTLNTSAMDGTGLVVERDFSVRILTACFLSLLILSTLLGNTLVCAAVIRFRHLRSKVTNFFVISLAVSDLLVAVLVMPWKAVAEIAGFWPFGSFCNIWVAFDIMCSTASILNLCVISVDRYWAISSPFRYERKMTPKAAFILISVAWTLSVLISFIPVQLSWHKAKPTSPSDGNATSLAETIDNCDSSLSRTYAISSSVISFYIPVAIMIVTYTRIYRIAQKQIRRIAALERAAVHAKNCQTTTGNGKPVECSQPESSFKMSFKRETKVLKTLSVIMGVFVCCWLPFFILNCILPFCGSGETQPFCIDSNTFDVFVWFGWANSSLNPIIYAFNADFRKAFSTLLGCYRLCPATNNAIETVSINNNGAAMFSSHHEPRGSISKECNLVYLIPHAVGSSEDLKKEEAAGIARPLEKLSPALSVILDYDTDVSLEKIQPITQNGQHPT
D1 antagonist: antagonists of human D1 dopamine receptor; actives 3.2% (n = 360,000); HEK293 TREx D1 cells, calcium flux, dopamine EC80; hits give low values; activity change, negative = inhibition, % at 10 µM; P21728; AID 504652; in the data active = activity change below about -30%
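Calcium flux readout: force-coupled, inducible Hek293 Trex D1 line, cells induced overnight at 30 C with tetracycline, dye-loaded 30–90 min at RT. Antagonism scored against EC80 dopamine challenge given 180 s after compound.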
TRHR ag: TRH receptor (human) agonism. AID 493084. P34981. actives 0.18% (n = 360,000). activation, % at 2 µM. TRHR cells, calcium flux fluo-8, FDSS agonist mode
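TRHR-expressing cells, plated overnight in medium with 10% serum, were loaded with fluo-8 calcium dye at room temperature. After a 10 s baseline, library compound was pin-added and calcium release was recorded kinetically (ex 480/em 530) as agonist response.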
D1 ag: human D1 receptor agonism. P21728. HEK293 T-REx D1 cells, calcium flux, agonist mode. activation, % at 2 µM. actives 1% (n = 360,000). AID 504660
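Inducible HEK293 T-REx D1 cells, force-coupled to calcium signalling, were plated at 4000 cells/well with tetracycline and held overnight at 30 C. After no-wash calcium dye loading, compound-evoked calcium rise over 180 s flagged agonists.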
A number is an active result; . = inactive; / = not tested or not shown. Only some compounds are listed: those with a hit (about 4.6% of all), similar ones and a draw of the others. Rule as the data show it, unless noted: active = activation above about 30%; inactive = the rest.

SMILES | TRHR enhancer | D1 PAM | D1 antagonist | TRHR ag | D1 ag
COC(=O)[C@@H](NC(=O)c1ccc(OC2CCN(Cc3ccccn3)CC2)cc1)C(C)C | . | . | . | . | .
Cc1ccc(N2CCN(C(=O)CCc3nc4ccccc4[nH]3)CC2)c(C)c1 | . | . | -35 | . | .
Cc1ccc(NC(=O)Cn2c(=O)n(CCC(=O)NCc3ccccc3Cl)c(=O)c3ccccc32)c(C)c1 | . | . | . | . | .
CCn1c(=O)n(CC2CCC(C(=O)NC(C)C)CC2)c(=O)c2sccc21 (stereo unspecified) | . | . | . | . | .
COc1ccc(NC(=O)c2ccc3c(c2)CCN3S(=O)(=O)c2ccc(C)cc2)cc1Cl | . | . | . | . | .
CC(C)c1ccc(NC(=O)C(Cc2ccccc2)NS(=O)(=O)c2ccc3c(c2)oc(=O)n3C)cc1 (stereo unspecified) | . | . | -37 | . | .
O=C(/C=C/c1ccccc1Cl)N1CCN(c2ncccn2)CC1 | . | . | -31 | . | .
Cc1nc2ccc(S(=O)(=O)Nc3cccc(-c4nc5cccnc5s4)c3)cc2s1 | . | . | . | . | .
COc1ccc(-c2cc(C(F)(F)F)nc(SCC(=O)NCc3ccc(F)cc3)n2)cc1 | . | . | . | . | .
O=C(O)CCCNC(=O)CCCn1nnc2ccccc2c1=O | 32 | . | . | . | .
COc1ccccc1/C=C/C(=O)NCC(=O)N/N=C/c1ccc2c(c1)OCO2 | . | . | . | . | .
Cc1cccc(N(C(=O)c2csnn2)C(C(=O)NC2CCCCC2)c2ccccn2)c1C (stereo unspecified) | 38 | . | . | . | .
CN(C)c1ccc(CNC(=O)c2ccc(NC(=O)N3CCCCc4ccccc43)cc2)cc1 | . | . | . | . | .
Cc1noc(C)c1S(=O)(=O)N(CC(=O)NCc1ccccc1Cl)c1ccc(C(C)C)cc1 | . | . | . | . | .
Cc1cnc(C(=O)OCC(=O)Nc2cc(-c3ccccc3)nn2-c2ccccc2)cn1 | 32.0 | . | . | . | .
CCOc1ccccc1C(=O)Oc1c(S(=O)(=O)c2ccc(C)cc2)c(C)nn1-c1ccccc1 | . | . | . | . | .
Cc1ccnc(NC(c2cc(C)ccc2O)c2ccc3cccnc3c2O)c1 (stereo unspecified) | . | . | -50 | . | .
COC(=O)c1ccccc1NC(=O)Cn1c(=O)n(CCCC(=O)NCc2ccccc2Cl)c(=O)c2ccccc21 | . | . | . | . | .
COc1ccccc1C(=O)n1nc(-c2ccco2)nc1SC | . | . | -34 | . | .
COc1ccccc1NS(=O)(=O)c1ccc(C(=O)NCC(c2ccccc2OC)N(C)C)cc1 (stereo unspecified) | . | . | . | . | .
O=C(Nc1ncc(Cc2ccccc2)s1)C1CCCO1 (stereo unspecified) | . | . | . | . | .
COc1ccc(N(C(=O)COc2ccc(Br)cc2)S(=O)(=O)c2ccc(C)cc2)cc1 | . | . | . | . | .
COc1ccc(N2CCN(CCCNC(=O)c3nnc(Cc4ccc(F)cc4)o3)CC2)cc1 | . | . | . | . | .
C=CCn1c(SCc2ccc(F)cc2)nnc1-c1sc2nc(C)cc(C)c2c1N | . | . | -38 | . | .
CSc1ccc(S(=O)(=O)NCC(=O)OCC(=O)N2CCCCC2C)cc1[N+](=O)[O-] (stereo unspecified) | . | . | . | . | .
SMILES | TRHR enhancer | D1 PAM | D1 antagonist | TRHR ag | D1 ag
CCN1CCN(c2ccc(NC(=O)CCc3c(C)nc4c(-c5ccccc5)c(C)nn4c3C)cc2)CC1 | . | . | -84 | . | .
COc1cccc(/C=C2/Oc3ccccc3N(CC(=O)NCC3CCCO3)C2=O)c1 (stereo unspecified) | . | . | . | . | .
Cc1ccc(CNC(=O)c2nc(SCc3ccc(F)cc3)ncc2Cl)cc1 | 41.6 | . | . | . | .
CSc1ccc(S(=O)(=O)NCC(=O)OCC(=O)N2CCC(C)CC2)cc1[N+](=O)[O-] | . | . | -31.4 | . | .
O=C1CSC(=Nc2cccc(Cl)c2Cl)N1Cc1cccnc1 | . | . | -35 | . | .
Fc1ccc(Nc2ncnc3onc(-c4cccc(Cl)c4)c23)c(F)c1 | . | . | -45 | . | .
COc1ccc(Cc2nnc(NC(=O)CSc3ccc(Cl)cc3)s2)cc1OC | . | . | . | . | 98
CCOC(=O)c1ccc(CN(Cc2ccc(F)cc2)S(=O)(=O)c2ccc(F)c(C(=O)Nc3cc(Cl)ccc3OC)c2)cc1 | . | . | . | . | .
CCOc1cc(/C=N/NC(=O)c2nn(C)cc2Br)ccc1OCc1ccccc1Cl | . | . | . | . | .
O=[S+]([O-])(c1cc2ccccc2o1)N1CCN([S+](=O)([O-])c2c(F)cccc2F)CC1 | . | . | . | . | .
CCSc1ncc(Cl)c(C(=O)Nc2ccccc2)n1 | 36 | . | . | . | .
CCOc1ccc(Sc2cc(C(=O)NC(C)c3ccccc3)c3ccccc3n2)cc1 (stereo unspecified) | . | . | -30.4 | . | .
COc1ccccc1CNC(=O)COC(=O)c1c[nH]c2ccccc12 | . | . | -41 | . | 45
Cc1ccc(NC(=O)CSCC(=O)Nc2ccc(N3CCOCC3)cc2N2CCOCC2)cc1 | . | . | . | . | .
O=C(N1CCOCC1)C12CC3CC(C1)CC(n1cnc(Cl)n1)(C3)C2 | 32 | . | . | . | .
O=c1cc(O)c2sc3nc(-c4ccccc4)cc(C(F)(F)F)c3c2[nH]1 | . | . | . | . | 56
CCc1ccc(-c2nc(CS(=O)CC(=O)NCCc3ccc(Cl)cc3)c(C)o2)cc1 (stereo unspecified) | . | . | . | . | .
COc1ccc(-n2ncc(C(=O)N3CCN(Cc4ccccc4)CC3)c2C2CCN(C(=O)OC(C)(C)C)CC2)cc1 | . | . | . | . | .
CCOC(=O)c1sc2nc(CC(=O)OC)nc(N(C)CCc3ccccn3)c2c1C | . | . | -30.3 | . | .
CCOC(=O)c1c(C)[nH]c(C(=O)C(C)Cl)c1C (stereo unspecified) | . | . | -31.7 | . | .
CCCOC(=O)CCCN1C(=O)/C(=C2\SC(=S)N(CCCC(=O)OCCC)C2=O)SC1=S | . | . | . | . | .
CC(NCc1ccc(S(N)(=O)=O)cc1)C(=O)Nc1ccc([N+](=O)[O-])cc1Cl (stereo unspecified) | . | . | -30 | . | .
CCOc1ccc(CCNC(=O)c2cccc(NC3=NC4CS(=O)(=O)CC4S3)c2)cc1OCC (stereo unspecified) | . | . | . | . | .
CCOC(=O)c1sc(NC(=O)c2ccccc2)cc1C | . | . | . | . | 42
O=C(Nc1cccc([N+](=O)[O-])c1)c1cnccn1 | . | . | -59 | . | .
COc1ccc(C2(C)NC(=O)N(CC(=O)Nc3cccnc3Cl)C2=O)cc1 (stereo unspecified) | . | . | . | . | .
COc1cc(-c2noc(-c3ccc(NCc4cccnc4)c([N+](=O)[O-])c3)n2)cc(OC)c1OC | . | . | . | . | .
CC(=O)c1c(C)n(-c2ccc(Cl)cc2)c2ccc(O)cc12 | 38.9 | . | . | . | .
